# Assay outcomes as filed in PubChem.
# An excerpt weighted towards active compounds, which were near 19% of everything screened.
# CHX counter: affects cycloheximide protein synthesis inhibition readout, counter-screen | cell reporter, cycloheximide protein synthesis inhibition counterscreen | max response, % | 12% of 300,000 active | AID 2314; in the data active means max response mostly above about 13%, no sharp cut-off; inactive means mostly below about 14%; further: read at 38.3 µM for the half of the compounds with a filed dose; 0% is about no effect
# Shiga inhibitor: inhibitors of Shiga toxin in Vero cells | Vero cells, Shiga toxin protein synthesis inhibition reporter | inhibition, % at 38.7 µM | 9.2% of 290,000 active; in the data active means inhibition mostly above about 28%, no sharp cut-off; inactive means mostly below about 43%; further: 0% is about no effect
# Pf growth 48h: P. falciparum growth inhibition at 48 hours (one generation); P. falciparum luciferase growth in erythrocytes, 48 h; Potency, µM (titrated, usually from 28.7 µM), for inactives: at the top dose activity change, negative = inhibition, hits mostly inhibitors; 5.9% of 310,000 active; AID 504832; further: potency means the concentration at half of the fitted maximal effect; on the % scale 0 is the no-effect control and ±100 the full control effect
#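 Cell-based growth assay: transgenic P. falciparum expressing firefly luciferase, cultured in red cells within RPMI 1640 containing 0.5% w/v Albumax, 24 mM bicarbonate and gentamycin. A drop in luciferase activity indicates inhibition.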
# Lassa entry inh: inhibitors of Lassa virus binding or cell entry | Lassa virus pseudotype entry inhibition, cell reporter | Potency, µM (titrated, usually from 37.9 µM), without a hit: top-dose activity change, negative = inhibition, hits mostly inhibitors | 1.2% of 300,000 active; calls by dose curve; tested in HEK293 cells; further: potency means the concentration at half of the fitted maximal effect; on the % scale 0 is the no-effect control and ±100 the full control effect; nearly all actives have a fitted effect of over 50% in size
# Marburg entry inh: Marburg virus entry inhibition. Marburg virus pseudotyped entry inhibition, cell reporter. Potency, µM (titrated, usually from 37.8 µM), for inactives: top-dose activity change, negative = inhibition, most hits filed as inhibitors. 1.8% of 300,000 active; calls by dose curve; tested in HEK293 cells; further: potency means the concentration at half of the fitted maximal effect; on the % scale 0 is the no-effect control and ±100 the full control effect
# Pf growth 96h: P. falciparum growth inhibition at 96 hours; P. falciparum luciferase reporter growth, 96 h; Potency, µM (series often up to 28.7 µM), for the others: top-dose activity change, negative = inhibition, usual class: inhibitors; 6.9% of 320,000 active; AID 504834; further: potency means the concentration at half of the fitted maximal effect; on the % scale 0 is the no-effect control and ±100 the full control effect
#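 P. falciparum expressing integrated firefly luciferase grown in erythrocytes (2% hematocrit, 0.05% parasitemia final) with compounds for 96 hours at 37 C, 5% CO2. Growth inhibition read as loss of luminescence after adding luciferase detection reagent.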
# The depositor's hits bear a star; i = inactive; ? = inconclusive; . = not tested or not shown; [ ] = dose if it differs, or a comment. Unless noted, the call rests on the fitted dose curve; in most records, active means well fitted inhibition curve with a large enough effect; inconclusive means small, poorly fitted or top-dose-only effect, or another doubt; inactive means no such curve, though single readings can be large or run the other way.
SMILES,CHX counter,Shiga inhibitor,Pf growth 48h,Lassa entry inh,Marburg entry inh,Pf growth 96h
Cc1ccsc1/C=C/c1n[nH]c(=O)c(C#N)c1C,-3.2,5.9,28.0%,2.4%,0.1%[46.1 µM],18.3%
Cc1ccccc1NC(=O)COC(=O)c1cc[n+]([O-])cc1,.,.,69.6%,2.0%,?,23.2%
CC(C)NC(=O)C(=O)NCCCN1CCOCC1,-1.8,-8.0,-21.5%,4.5%,-26.9%[46.1 µM],-28.2%
COC(=O)c1ccc(Cl)c(NC(=O)NC23CC4CC(CC(C4)C2)C3)c1,-0.1,21.7,.,?,-4.7%,0.657µM*
CCOc1ccc(OCC)c(NC(=O)CN(c2ccc(OC)cc2)S(=O)(=O)c2c(C)noc2C)c1,10.1,7.2,13.1µM*,.,.,?
CCc1ccc(NC(=O)CSc2nc3n[nH]c(C)c3c(=N)n2-c2ccc(C)cc2)cc1,.,.,.,-2.7%[46.1 µM],.,.
Cc1ccccc1N=CC=C1OC(C)(C)C(C)(C)O1,-1.1,-8.8,8.28µM*,4.3%,0.3%,36.1%
CCn1c(N2CCN(CC(=O)c3c(C)n(C)c4ccccc34)CC2)nc2c1c(=O)[nH]c(=O)n2C,-2.3,-11.2,.,-4.8%,-22.4%,1.31µM*
Cc1ccc(NC(=O)c2nnn(CC(=O)Nc3ccccc3)c2N)cc1C,3.4,-0.5,23.3%,-16.6%,11.2µM*,?
O=C(CSc1ncccc1C(=O)O)c1ccc2ccccc2c1,45.3*,100.3*,119.6%,?,?,i
Cc1nc(SCC(=O)NCCc2ccccc2)n[nH]1,-7.5,-18.5,5.4%,11.2%,8.9%,?
O=C(NNC(=S)Nc1ccc(F)cc1)c1cccc([N+](=O)[O-])c1,8.4,7.4,61.7%,?,?,81.6%
c1ccc(-c2nnc(CSc3nnc(-c4cccs4)o3)o2)cc1,1.6,-1.2,5.1%,5.2%,-5.3%,17.4%
CCn1c(-c2cc(-c3ccc(OC(C)C)cc3)nc3ccccc23)n[nH]c1=S,31.1*,43.6,.,0.4%,?,1.47µM*
CN1CC(c2ccccc2Cl)C2(COc3ccccc3C2=O)C12C(=O)Nc1ccccc12 (configuration not stated),16.1*,55.3,?,-0.5%,?,?
CC(C)(C)SCCNC(=O)/C=C/c1ccccc1,46.4*,104.1*,?,-14.8%,?,10.4µM*
Cn1c(=O)n(CCOc2ccccc2Cl)c2ccccc21,49.6*,79.0*,?,1.1%,?,18.0%
CCc1ccc(CN(C)C(=O)c2ccc3c(c2)OCCO3)cc1,2.3,27.6,10.2%,.,.,-6.9%
Cc1sc2ncnc(NCC3(N4CCOCC4)CCCCC3)c2c1C,-5.2,5.7,.,1.3%,14.7%,1.85µM*
Cn1cnnc1SCC(=O)c1cc2ccccc2o1,10.1,12.4,2.4%,.,.,10.5%
O=C(CSc1nnc(NC(=O)c2c(F)cccc2F)s1)Nc1ccc(F)cc1,10.2,52.8,57.7%,10.4%,8.8%,?
COc1cc(NC(=O)C2CC(c3c(F)cccc3Cl)=NO2)c(OC)cc1Cl (configuration not stated),-2.6,.,-28.9%,?,-25.3%,10.4µM*
O=C(c1ccccc1)N1CCN(S(=O)(=O)c2cccs2)CC1,-2.2,-16.4,-3.5%,.,.,?
O=C(OCC(=O)N1CCc2ccccc21)C1=COCCO1,37.5*,56.1*,65.2%,?,?,?
Cc1ccc(NC(=O)/C(C#N)=C/c2ccc(-c3ccc(Cl)c(C(=O)O)c3)o2)cc1C,.,.,.,16.8%[46.1 µM],1.4%[46.1 µM],.
COc1cc2cc3c(N)c(C(=O)NCc4ccco4)sc3nc2cc1OC,16.1*,53.8*,?,-1.5%,?,-18.0%
